According to PubChem BioAssay (Tox21):
Several values for one entry are separate records, joined by “and”; a condition that tells them apart may be missing. Identical values can stand only once. Inconclusive results are not listed. A structure can be active in one record and inactive in another. Activity calls are given as the source filed them. Unless noted, calls follow the shape of the full dose curve.

What was measured:
[1] = Nuclear factor erythroid 2-related factor 2/antioxidant responsive element (Nrf2/ARE) small molecule agonists: luciferase reporter gene qHTS assay in human keratinocytes (AID 1919969); also: nearly all actives have a fitted effect of over 35% in size; also: potency is read from the fitted curve at half-maximal effect
[2] = molecular target: Gonadotropin-releasing hormone receptor (Homo sapiens) (UniProt P30968); experiment: Human gonadotropin-releasing hormone receptor (GnRHR) small molecule agonists, calcium flux assay in GnRHR-HEK293 cells (AID 1920063); also: nearly all actives have a fitted effect of over 35% in size
How it was run: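 Agonist mode: compounds at 15 concentrations, in triplicate, went onto calcium dye-loaded GnRHR-HEK293 cells. Intracellular calcium was then followed as 480/540 nm fluorescence at 1 s intervals over 3 min.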

[3] = molecular target: KiSS-1 receptor (Homo sapiens) (UniProt Q969F8); experiment: Human kisspeptin (KISS1R) small molecule agonists, calcium flux assay in KISS1R-HEK293 cells (AID 1920064; active = well fitted activation curve with a large enough effect in the repeat runs)
How it was run: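 Agonist mode: intracellular calcium rise tracked at 1 s intervals over 3 min (480/540 nm) immediately after compound addition to dye-loaded KISS1R-HEK293 stable cells. Each compound tested at 15 concentrations in triplicate.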

[4] = G protein-coupled receptor (GPCR) small molecule agonists, calcium flux assay: HEK293 wild type cell line counter screen (AID 1920065)
How it was run: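 Calcium flux counter screen: compound added in agonist mode at 15 concentrations in triplicate to dye-loaded parental HEK293 cells. Fluorescence (480/540) read kinetically for 3 min; ATP served as positive control.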

[5] = p53 small molecule agonists, cell-based qHTS assay with human liver microsomes (AID 1963577);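 also: p53 response element beta-lactamase reporter cells with liver microsomes plus NADPH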
How it was run: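 With metabolic activation: human liver microsomes (0.5 mg/mL final) plus NADPH (0.5 mg/mL final) added alongside compounds to p53RE-bla cells; 16 h 37 C exposure; beta-lactamase read by LiveBLAzer fluorescence.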

[6] = p53 small molecule agonists, cell-based qHTS assay with rat liver microsomes (AID 1963578)
How it was run: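 Metabolic activation by rat liver microsomes and NADPH, each 0.5 mg/mL final, added right after compounds to p53RE-bla reporter cells (4,000/well, plated 5 h earlier). 16 h at 37 C, then LiveBLAzer substrate for 2 h at room temperature in the dark; fluorescence read-out.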

[7] = p53 small molecule agonists, cell-based qHTS assay with human liver microsomes: qHTS cell viability counter screen (AID 1963579); also: nearly all actives have a fitted effect of over 45% in size
How it was run: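 Metabolic activation used human liver microsomes and NADPH, both 0.5 mg/mL final, over 16 hours at 37 C on p53RE-bla cells (4,000/well). Cytotoxicity measured by CellTiter-Glo luminescence, 30 min at room temperature.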

[8] = p53 small molecule agonists, cell-based qHTS assay with rat liver microsomes: qHTS cell viability counter screen (AID 1963580); also: nearly all actives have a fitted effect of over 45% in size
How it was run: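 Cytotoxicity counter screen: intracellular ATP read by CellTiter-Glo luminescence in the p53 reporter wells. HCT-116 p53RE-bla cells were treated for 16 h at 37 C alongside rat liver microsomes and NADPH, each 0.5 mg/mL final.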

[9] = p53 small molecule agonists, cell-based qHTS assay: qHTS cell viability counter screen (AID 1963581); also: nearly all actives have a fitted effect of over 45% in size
How it was run: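 Counter screen read by CellTiter-Glo luminescence (ATP content, 30 min at room temperature), run in the same wells as the beta-lactamase reporter read. HCT-116 p53RE-bla cells saw compounds for 16 h at 37 C.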

[10] = p53 small molecule agonists, cell-based qHTS assay (AID 1963582; active = well fitted activation curve with a large enough effect in the signal ratio in the repeat runs, not every such curve was filed as active; the % refers to the signal ratio)
How it was run: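 Read-out is beta-lactamase FRET fluorescence after 2 h at room temperature with LiveBLAzer B/G substrate. p53 response element-bla cells were treated 16 h at 37 C with compounds in DMSO, added 5 h after seeding.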

[11] = molecular target: 5-hydroxytryptamine receptor 2A (Homo sapiens) (UniProt P28223); experiment: 5-hydroxytryptamine receptor 2A (HTR2A) small molecule antagonists, cell-based qHTS assay (AID 1963586); also: nearly all actives have a fitted effect of over 45% in size
How it was run: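 CHO cells stably expressing human HTR2A were plated for 18 h at 37 C, then loaded with calcium dye for 1 h. Compounds were preincubated 5 min at room temperature before DOI (4 nM solution) was added. Kinetic fluorescence was read for 3 min.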

[12] = molecular target: 5-hydroxytryptamine receptor 2A (Homo sapiens) (UniProt P28223); experiment: 5-hydroxytryptamine receptor 2A (HTR2A) small molecule agonists, cell-based qHTS assay (AID 1963587); also: nearly all actives have a fitted effect of over 30% in size
How it was run: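 Kinetic calcium-flux fluorescence (2 min, 1 sec intervals) after compound addition in agonist mode. HTR2A-CHO cells were cultured 18 h, then dye-loaded 1 h at 37 C.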

[13] = molecular target: Muscarinic acetylcholine receptor M1 (Homo sapiens) (UniProt P11229); experiment: Cholinergic receptor muscarinic 1 (CHRM1) small molecule antagonists, cell-based qHTS assay (AID 1963588); also: nearly all actives have a fitted effect of over 40% in size; also: potency is read from the fitted curve at half-maximal effect
How it was run: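 Compounds were tested at 15 concentrations in three independent runs. Dye-loaded CHRM1-CHO cells were exposed 5 min at room temperature before stimulation by acetylcholine added at 50nM. Intracellular calcium was read kinetically on FDSS for 3 min.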

[14] = molecular target: Muscarinic acetylcholine receptor M1 (Homo sapiens) (UniProt P11229); experiment: Cholinergic receptor muscarinic 1 (CHRM1) small molecule agonists, cell-based qHTS assay (AID 1963589); also: nearly all actives have a fitted effect of over 35% in size
How it was run: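 Agonist-mode calcium-flux screen: compounds at 15 concentrations, three independent runs, were pin-transferred onto dye-loaded human CHRM1-CHO cells. Fluorescence was then recorded kinetically every second over minutes.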

[15] = cAMP Responsive Elements (CRE) small molecule agonists, cell-based qHTS assay (AID 1963590)
How it was run: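 Agonist mode: compound added to CRE-bla HEK 293T cells (2,000/well, 18 h after plating) for 3 h at 37 C/5% CO2. Reporter activity detected via FRET beta-lactamase substrate, 2 h room-temperature loading.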

[16] = molecular target: Beta-2 adrenergic receptor (Homo sapiens) (UniProt P07550); experiment: Adrenergic beta2 receptor (ADRB2) small molecule antagonists, cell-based qHTS assay (AID 1963592); also: series mostly up to about 92 µM; nearly all actives have a fitted effect of over 50% in size
How it was run: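 Assay format: CHO-ADRB2 cells, 18-20hr seeding at 37C/5% CO2, then compound plus 1nM isoproterenol agonist mix for 0.5hr RT. Homogeneous time-resolved fluorescence cAMP detection after 1hr, expressed as 665/615 nm ratio.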

[17] = molecular target: Beta-2 adrenergic receptor (Homo sapiens) (UniProt P07550); experiment: Adrenergic beta2 receptor (ADRB2) small molecule agonists, cell-based qHTS assay (AID 1963593);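 also: CHO cells stably overexpressing human ADRB2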
How it was run: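 CHO cells stably over-expressing ADRB2 were plated overnight at 37C, then dosed with compounds plus a stimulation mix containing 100uM IBMX and 25uM Ro-20-1724 for 0.5hr at room temperature. cAMP was measured by HTRF competition, 1hr.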

[18] = molecular target: D(2) dopamine receptor (Homo sapiens) (UniProt P14416); experiment: Dopamine D2 receptor (DRD2) small molecule agonists, cell-based qHTS assay (AID 1963594); also: nearly all actives have a fitted effect of over 35% in size
How it was run: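 cAMP accumulation in DRD2-HEK293 cells measured by HTRF after 1 h detection; compounds added 10 min before NKH477 (200nM […]) forskolin-analogue stimulation, 30 min at room temperature, with Ro20-1724 present at 0.1 mM final.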

[19] = molecular target: D(2) dopamine receptor (Homo sapiens) (UniProt P14416); experiment: Dopamine D2 receptor (DRD2) small molecule antagonists, cell-based qHTS assay (AID 1963595; active = well fitted inhibition curve with a large enough effect in the signal ratio in the repeat runs, with a control signal flat; the % refers to the signal ratio)
How it was run: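 HEK293 cells stably expressing DRD2, preincubated with 0.1 mM Ro20-1724 and compounds 10 min, were stimulated with 200 nM NKH477 plus 12 nM quinpirole for 30 min at room temperature; cAMP measured by HTRF (665/620 nm).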

[20] = cAMP Responsive Elements (CRE) small molecule antagonists, cell-based qHTS assay (AID 1963591; active = well fitted inhibition curve with a large enough effect in the signal ratio in the repeat runs, not every such curve was filed as active; the % refers to the signal ratio)
How it was run: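 Antagonist mode: compounds are added alongside the adenylyl cyclase activator NKH477 (0.25 uM final) to CRE-bla HEK293T cells for 3 h. LiveBLAzer FRET substrate, 2 h at room temperature, reports bla expression.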

Measured: Potency

Sequence of KiSS-1 receptor (Homo sapiens) (Q969F8 whole entry, looked up): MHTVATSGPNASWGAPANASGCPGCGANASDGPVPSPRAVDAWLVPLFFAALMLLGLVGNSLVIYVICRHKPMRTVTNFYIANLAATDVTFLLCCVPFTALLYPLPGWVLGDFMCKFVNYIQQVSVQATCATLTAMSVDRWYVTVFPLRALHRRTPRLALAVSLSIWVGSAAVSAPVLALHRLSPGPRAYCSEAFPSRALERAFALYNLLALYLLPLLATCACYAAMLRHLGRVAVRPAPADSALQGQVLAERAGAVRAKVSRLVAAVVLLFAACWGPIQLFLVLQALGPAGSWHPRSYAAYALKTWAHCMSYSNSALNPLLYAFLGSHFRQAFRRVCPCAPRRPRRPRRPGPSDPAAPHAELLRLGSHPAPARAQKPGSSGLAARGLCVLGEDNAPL
Sequence of Gonadotropin-releasing hormone receptor (Homo sapiens) (P30968 whole entry, looked up): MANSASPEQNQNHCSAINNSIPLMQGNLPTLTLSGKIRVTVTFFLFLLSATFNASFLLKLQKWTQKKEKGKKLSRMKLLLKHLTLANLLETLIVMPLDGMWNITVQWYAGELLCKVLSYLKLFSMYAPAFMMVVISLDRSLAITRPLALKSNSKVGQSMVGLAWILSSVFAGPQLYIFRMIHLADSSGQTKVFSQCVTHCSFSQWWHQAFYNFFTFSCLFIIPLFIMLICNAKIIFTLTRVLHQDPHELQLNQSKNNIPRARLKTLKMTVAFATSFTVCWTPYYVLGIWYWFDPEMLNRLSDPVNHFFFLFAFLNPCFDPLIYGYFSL
Sequence of D(2) dopamine receptor (Homo sapiens) (P14416 whole entry, looked up): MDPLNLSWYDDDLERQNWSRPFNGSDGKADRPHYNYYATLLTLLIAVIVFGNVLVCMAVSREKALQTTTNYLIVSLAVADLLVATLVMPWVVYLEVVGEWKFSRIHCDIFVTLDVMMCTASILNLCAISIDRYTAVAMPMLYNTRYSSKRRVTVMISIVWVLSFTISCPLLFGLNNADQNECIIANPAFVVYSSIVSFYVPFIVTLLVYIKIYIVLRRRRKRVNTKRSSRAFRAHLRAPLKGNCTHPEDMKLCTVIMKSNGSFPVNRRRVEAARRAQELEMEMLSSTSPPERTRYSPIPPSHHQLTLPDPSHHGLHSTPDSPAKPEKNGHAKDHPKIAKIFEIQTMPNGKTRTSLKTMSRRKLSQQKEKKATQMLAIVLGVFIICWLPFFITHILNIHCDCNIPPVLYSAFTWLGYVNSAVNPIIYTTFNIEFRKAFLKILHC
Sequence of Beta-2 adrenergic receptor (Homo sapiens) (P07550 whole entry, looked up): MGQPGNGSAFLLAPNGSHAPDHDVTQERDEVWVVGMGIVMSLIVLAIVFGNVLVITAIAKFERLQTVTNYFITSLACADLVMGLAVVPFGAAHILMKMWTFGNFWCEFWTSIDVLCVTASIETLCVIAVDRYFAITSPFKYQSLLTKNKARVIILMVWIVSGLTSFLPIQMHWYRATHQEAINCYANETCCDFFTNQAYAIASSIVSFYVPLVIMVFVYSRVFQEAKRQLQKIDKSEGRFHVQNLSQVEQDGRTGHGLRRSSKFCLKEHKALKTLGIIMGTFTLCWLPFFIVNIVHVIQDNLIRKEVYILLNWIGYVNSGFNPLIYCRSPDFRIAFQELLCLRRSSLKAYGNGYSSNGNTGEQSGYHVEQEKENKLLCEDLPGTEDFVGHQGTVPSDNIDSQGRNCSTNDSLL
Sequence of 5-hydroxytryptamine receptor 2A (Homo sapiens) (P28223 whole entry, looked up): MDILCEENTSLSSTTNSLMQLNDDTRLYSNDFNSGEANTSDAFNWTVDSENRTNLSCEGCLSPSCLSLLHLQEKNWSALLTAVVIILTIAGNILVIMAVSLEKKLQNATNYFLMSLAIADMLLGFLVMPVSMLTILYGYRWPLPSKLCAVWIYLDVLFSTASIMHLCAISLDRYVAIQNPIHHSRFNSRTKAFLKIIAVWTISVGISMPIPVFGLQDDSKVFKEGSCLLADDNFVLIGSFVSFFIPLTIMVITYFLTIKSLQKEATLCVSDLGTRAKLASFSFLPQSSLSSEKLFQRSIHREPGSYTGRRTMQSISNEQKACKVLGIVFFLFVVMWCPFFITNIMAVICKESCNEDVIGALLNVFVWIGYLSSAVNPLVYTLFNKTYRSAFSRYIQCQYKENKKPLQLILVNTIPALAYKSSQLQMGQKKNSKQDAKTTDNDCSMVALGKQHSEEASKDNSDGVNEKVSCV
Sequence of Muscarinic acetylcholine receptor M1 (Homo sapiens) (P11229 whole entry, looked up): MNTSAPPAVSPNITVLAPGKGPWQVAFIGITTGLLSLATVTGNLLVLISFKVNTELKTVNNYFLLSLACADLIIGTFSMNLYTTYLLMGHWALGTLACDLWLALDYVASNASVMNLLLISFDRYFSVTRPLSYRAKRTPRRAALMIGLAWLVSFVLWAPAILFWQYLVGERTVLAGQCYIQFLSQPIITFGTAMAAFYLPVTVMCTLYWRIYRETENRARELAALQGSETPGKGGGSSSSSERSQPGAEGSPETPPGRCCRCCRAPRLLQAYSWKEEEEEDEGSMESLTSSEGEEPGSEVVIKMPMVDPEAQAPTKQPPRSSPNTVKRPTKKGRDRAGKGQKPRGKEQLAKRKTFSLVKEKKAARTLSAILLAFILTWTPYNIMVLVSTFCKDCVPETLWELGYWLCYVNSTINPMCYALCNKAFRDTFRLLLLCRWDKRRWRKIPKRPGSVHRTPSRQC

Nn1cnnc1
not listed: [20]
inactive: all other assays above

CCOC(=O)Nc1cccc(OC(=O)Nc2ccccc2)c1
inactive: all assays above

O=C/C=C/c1ccccc1
not listed: [11] | [12] | [13] | [14] | [17] | [19]
inactive: all other assays above

NC(=O)CN1CCCC1=O
not listed: [11] | [12] | [13] | [14]
inactive: all other assays above

Cc1cc(-c2cc(C)c(N)c(C)c2)cc(C)c1N
2.11 µM (active) and inactive: [13]
not listed: [11] | [16] | [17]
inactive: all other assays above

COc1ccc(C(O)(c2cncnc2)C2CC2)cc1 (stereo not given)
not listed: [12] | [13] | [14] | [20]
inactive: all other assays above

C=CC(N)=O
not listed: [11] | [12] | [13] | [14]
inactive: all other assays above

CCC(C)c1ccc(O)cc1 (stereo not given)
not listed: [15] | [20]
inactive: all other assays above

COCC(=O)N(c1c(C)cccc1C)N1CCOC1=O
not listed: [8]
inactive: all other assays above

Nc1ccc2ccccc2c1
active: [1] 37.2 µM and 27.3 µM
not listed: [11] | [17] | [20]
inactive: all other assays above

O=[N+]([O-])c1cc([As](=O)(O)O)ccc1O
not listed: [11] | [12] | [13] | [14] | [16]
inactive: all other assays above

O=C(O)C(F)(F)C(F)(F)C(F)(F)C(F)(F)C(F)(F)C(F)(F)F
not listed: [14] | [17] | [19] | [20]
inactive: all other assays above

OCC(Cl)CCl (stereo not given)
not listed: [13] | [14] | [20]
inactive: all other assays above

N#CCCO
not listed: [9] | [14] | [17]
inactive: all other assays above

NCc1cccnc1
inactive: all assays above

CCCOC(=O)c1ccccc1C(=O)OCCC
not listed: [8] | [19]
inactive: all other assays above
